Hits are enriched below; roughly 9.3% of the tested compounds scored in any of these assays.
ELG1 genotoxic: inducers of genotoxicity in HEK293T ELG1-luciferase cells | 330,000 compounds, 1.3% hits | Potency, µM (titrated, usually from 46 µM), usual class: activators | HEK293T ELG1-luciferase reporter, luminescence, 16 h; note: nearly all actives have a fitted effect of over 60% in size
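Genotoxic stress is detected as increased luminescence from luciferase-tagged ELG1 in HEK293T cells, measured with ONE-Glo after a 16 hr treatment at 37 °C.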
SMN2 splice up: increases expression of the SMN2 splice variant; HEK293 SMN2-luciferase splicing reporter, luminescence, 30-36 h; Potency, µM (titrated, usually from 46.1 µM), most hits filed as activators; 210,000 compounds, 2.8% hits; note: nearly all actives have a fitted effect of over 55% in size
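HEK293 cells carry an SMN2 […]–luciferase reporter in which exon 7 inclusion puts luciferase in frame. Cells were plated 10-12 h before compound addition, then incubated 30-36 h at 37C. ONE-Glo luminescence was read; sodium butyrate at 4.5 mM final served as control.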
Rab9 prom act: activates the Rab9 promoter | Huh7 Rab9 promoter-luciferase reporter, luminescence, 24 h | Potency, µM (highest dose often 9.22 µM), hits mostly activators | 320,000 compounds, 2.8% hits | AID 485297; note: nearly all actives have a fitted effect of over 60% in size
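Quantitative HTS format; Huh7 Rab9-luciferase reporter cells (1500/well) receive compound 2 h post-plating, incubate 24 h at 37 °C, then get luciferase reagent for 10 min before luminescence reading.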
NPC1 prom act: activates the NPC1 promoter; 320,000 compounds, 2.4% hits; AID 485313; Huh7 NPC1 promoter luciferase reporter, 24 h; Potency, µM (highest dose often 9.22 µM), hits mostly activators; note: nearly all actives have a fitted effect of over 60% in size
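Quantitative HTS used a cell-based reporter: Huh7 cells stably bearing the NPC1 promoter upstream of luciferase were treated with compounds for 24 h, and promoter activation was read as luminescence.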
ELG1 DNA repair: blocks ELG1-dependent DNA repair in HEK293T cells; HEK293T ELG1-luciferase reporter, luminescence, 16 h; DNA damage induced by 5-fluorouridine; Potency, µM (doses to about 46.1 µM), usual class: inhibitors; 330,000 compounds, 2.3% hits; AID 504467; note: nearly all actives have a fitted effect of over 55% in size
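5-Fluorouridine DNA damage + compound/DMSO, 2,000 cells/well, 16 h, 37 °C/5% CO2. ONE-Glo, 30 min RT, luminescence. Readout = decrease in reporter signal.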
FLuc counter: inhibits or activates purified firefly luciferase, miR-21 counter-screen. purified FLuc, Km substrates, luminescence inhibition. Potency, µM (doses to about 57.5 µM), most hits filed as inhibitors. 360,000 compounds, 6.9% hits. P08659. AID 588342; note: nearly all actives have a fitted effect of over 55% in size
Target sequence (P08659 whole entry, looked up): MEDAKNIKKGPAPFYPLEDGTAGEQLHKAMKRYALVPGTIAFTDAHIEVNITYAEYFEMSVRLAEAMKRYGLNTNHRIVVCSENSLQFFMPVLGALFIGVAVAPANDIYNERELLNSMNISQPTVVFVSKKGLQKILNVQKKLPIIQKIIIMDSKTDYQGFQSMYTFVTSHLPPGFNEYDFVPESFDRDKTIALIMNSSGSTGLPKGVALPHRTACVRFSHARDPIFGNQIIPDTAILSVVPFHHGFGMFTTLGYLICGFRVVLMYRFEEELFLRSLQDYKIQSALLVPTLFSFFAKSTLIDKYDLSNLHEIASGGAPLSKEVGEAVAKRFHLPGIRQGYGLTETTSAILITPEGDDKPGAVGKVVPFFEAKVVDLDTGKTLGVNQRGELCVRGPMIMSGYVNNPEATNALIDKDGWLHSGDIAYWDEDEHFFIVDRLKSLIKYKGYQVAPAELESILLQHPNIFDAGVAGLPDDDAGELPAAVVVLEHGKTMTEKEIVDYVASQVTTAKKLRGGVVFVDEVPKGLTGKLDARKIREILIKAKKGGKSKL
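Purified P. pyralis luciferase (10nM final) with 10uM D-luciferin and 10uM ATP (Km levels) in 50mM Tris acetate pH 7.5, 10mM Mg acetate, 0.01% Tween-20, 0.05% BSA; qHTS 6-point titration, ~60 µM downward; luminescence read.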
A number is an active result; i = inactive; ? = inconclusive; nt = not tested or not shown; [ ] = dose if it differs, or a comment. Calls come from the whole dose curve; as a rule, active = well fitted curve in the direction sought with a large enough effect; inconclusive = small, poorly fitted or top-dose-only effect, or another doubt; inactive = no such curve, though single readings can be large; an effect the other way counts as inactive or inconclusive.

SMILES	ELG1 genotoxic	SMN2 splice up	Rab9 prom act	NPC1 prom act	ELG1 DNA repair	FLuc counter
C=CCn1c(NCc2ccccc2O)nc2ccccc21	i	nt	i	i	?	?
Clc1ccccc1OCc1nnc(-c2ccccc2)o1	?	16µM	3.5µM	2.5µM	?	11µM
Cn1c2ccccc2c(=O)c2cc(C#Cc3cccc(N)c3)ccc21	?	nt	i	i	?	4.8µM
Cc1c(NC(=S)N/N=C\c2ccccc2O)c(=O)n(-c2ccccc2)n1C	i	i	i	i	?	i
COc1c(Cl)cc(C(=O)Nc2cccc(-c3nc4ccccc4[nH]3)c2)cc1Cl	nt	i	nt	nt	nt	?
COc1ccc(NC(=O)c2c(-c3ccccc3)c(-c3ccccc3)nn(C)c2=O)c(OC)c1	nt	i	nt	nt	nt	i
O=C(Cc1ccccc1[N+](=O)[O-])NCc1ccc2c(c1)OCO2	?	i	1.78µM	?	?	?
Cc1ccc(NC(=O)c2ccc(Cl)c(NC(=O)c3cccs3)c2)cc1	i	nt	i	i	?	11µM
N=c1ccn(Cc2ccccc2Cl)cc1	i	i	i	i	i	i
COc1ccc(C(=O)Nc2ccc(C3(C#N)CCCC3)cc2)cc1	i	i	i	i	i	4.8µM
CC(C)c1ccc(/C=N/NC(=O)c2ccccn2)cc1	?	nt	0.316µM	0.141µM	?	0.379µM
N#CC1=C(N)Oc2cc3c(cc2C1c1ccc(Cl)cc1)OCO3 (configuration not stated)	i	25µM	i	i	?	i
COCCn1c(=O)[nH]c2cc(C(=O)NCc3ccccc3Cl)ccc2c1=O	nt	3.98µM	nt	nt	nt	i
Cc1ccc(C(=O)OC/C(O)=C(\C#N)c2nc3ccccc3[nH]2)cc1S(=O)(=O)N1CCOCC1	i	i	i	i	?	i
Cc1cc(C)c(CN2CCN(C(=O)Cn3ccc(N)nc3=O)CC2)c(C)c1	i	nt	i	i	i	i
COc1ccc2oc(C(=O)Nc3nccs3)c(C)c2c1	0.52µM	nt	1.1µM	1.1µM	?	0.54µM
Cc1ccc(C(=O)N/N=C/c2ccc(S(=O)(=O)O)o2)c(Cl)c1	i	i	i	i	i	15µM
C/C(=N\NC(=O)c1ccccc1)c1ccccc1F	5.8µM	5.62µM	0.562µM	1.41µM	?	12µM
Cc1cc(C)cc(NC(=O)CN2C(=O)C3CC=CCC3C2=O)c1 (configuration not stated)	i	nt	i	i	i	nt
COc1ccc(N2CCN(C(=O)c3cc4c(s3)CCCCC4)CC2)cc1	i	nt	i	i	i	16.9µM
CC1CCN(c2nc3c(c(=O)n(C)c(=O)n3C)n2CCSc2nc3ccccc3s2)CC1	i	i	i	i	23µM	i
Nc1nonc1-c1nc2ccccc2n1CC(=O)Nc1cccc(C(F)(F)F)c1	nt	nt	nt	nt	nt	i
O=C(C=C1SCCS1)/C=C/c1ccco1	?	12.6µM	2.51µM	0.708µM	?	1.35µM
COc1ccc(C(=O)COC(=O)c2ccn(C)n2)cc1	?	nt	?	3.5µM	?	17µM
O=S(=O)(c1ccccc1)N1CCC(O)(CSc2ccccc2)CC1	i	i	i	i	8.2µM	i
SMILES	ELG1 genotoxic	SMN2 splice up	Rab9 prom act	NPC1 prom act	ELG1 DNA repair	FLuc counter
COc1cc(/C=C/c2nc3ccccc3s2)cc(OC)c1O	18.3µM	i	?	i	?	19µM
O=C(NCCCc1nc2ccccc2n1Cc1ccc(F)cc1)C1CCCCC1	nt	i	nt	nt	nt	i
Cc1ccc(C)c(S(=O)(=O)N2CCCC2CNC(=O)C(=O)NCC2CCCO2)c1 (configuration not stated)	i	nt	i	i	i	i
CCCCCCn1ccc(=N)cc1	i	i	i	i	3.66µM	i
O=C(COC(=O)C1=COCCO1)Nc1ccc([N+](=O)[O-])cc1C(F)(F)F	i	nt	i	i	i	i
Cc1ccc(-c2cc3ncc4c(n3n2)-c2cc(Cl)ccc2OC4)cc1	nt	i	nt	nt	nt	i
O=C(O)c1ccccc1-c1ccc(/C=c2\sc3nc4cc(Br)cnc4n3c2=O)o1	i	i	i	i	i	i
Nc1ccc(C(=O)N/N=C/c2ccccc2)cc1	?	?	3.2µM	?	?	11µM
Cc1ccccc1NC(=O)NNC(=O)c1ccc2ccccc2c1	i	nt	i	i	i	i
CCC(=O)N1CCC2(CC1)Oc1ccc(F)cc1C(=O)C21CC(c2ccc(Cl)cc2)=NO1 (configuration not stated)	i	nt	i	i	i	i
Cc1c(-n2c(=O)n(Cc3ccccc3)c(=O)c3[nH]cnc32)cccc1S(C)=O (configuration not stated)	i	nt	i	i	i	i
O=C(O)Cn1nc(-c2ccccc2)cc1-c1ccccc1	i	nt	i	i	?	i
CC(C)n1ncc2c(C(=O)Nc3cccc(S(=O)(=O)N(C)C)c3)cc(C3CC3)nc21	i	nt	i	i	21µM	i
Cc1cc(/C=C\c2nc(O)c([N+](=O)[O-])c(=O)[nH]2)c(C)n1-c1ccccc1	i	i	i	i	i	11µM
CC(=O)C1=NN(c2ccccc2)C(c2cccs2)N1c1ccc(N(C)C)cc1 (configuration not stated)	i	i	i	i	16.4µM	i
Cc1ccc(Cl)cc1NC(=O)CSc1ccc(C(=O)O)cn1	nt	i	nt	nt	nt	i
CCCCOC(=O)Nc1ccc2c(C)cc(=O)oc2c1	18µM	11µM	1.4µM	1.8µM	?	6µM
CCC(C(=O)NCc1ccccc1)n1ncn2c(cc3occc32)c1=O (configuration not stated)	nt	i	nt	nt	nt	i
Cc1cccc(N2CCN(C(=O)C3CCN(C(=O)c4cc5sccc5n4C)CC3)CC2)c1C	nt	i	nt	nt	nt	i
C/C=C\C=C/C(=O)Nc1cccc(C2=NOC3(C2)C[C@@H](C(N)=O)N(C(=O)COc2ccc(Cl)cc2)C3)c1 (some centres not stated)	i	nt	i	i	i	15µM
O=C(Nc1ccc(F)c(F)c1)c1ccc(-n2cncn2)c([N+](=O)[O-])c1	i	nt	i	i	?	i
C/C(=N/NC(=O)c1ccccn1)c1ccco1	i	?	0.5µM	0.89µM	?	5.4µM
C=CCn1cccc(C(=O)Nc2cc(OC)ccc2OC)c1=O	i	i	i	i	i	i
COc1cc(/C=N/NC(=O)C(=O)NCc2cccnc2)ccc1O	i	i	i	i	i	i
CCOC(=O)c1c(NC(=O)CSc2ncnc3ccccc23)sc(C(C)=O)c1C	i	i	i	i	15µM	i
COc1ccc(NC(=O)Nc2nccs2)cc1	?	14µM	i	i	?	6.7µM
COC(=O)c1ccc(NC(=O)CN2C(=O)NC3(CCC(C)CC3)C2=O)cc1 (configuration not stated)	i	nt	nt	nt	i	nt
Cc1c(NC(=S)N/N=C/c2ccc(Br)cc2)c(=O)n(-c2ccccc2)n1C	i	nt	i	i	i	i
O=C(/C=C/c1ccco1)Nc1sc2c(c1C(=O)O)CCC2	i	28.2µM	?	3.55µM	?	13.5µM

From PubChem
